From PubChem BioAssay (Tox21)
Records with an inconclusive call do not appear. Entries that show only a call come without a potency. Some structures have more than one record in an assay (separate samples or runs), and their calls can disagree. Calls of active or inactive are those of the source. Unless noted, calls follow the shape of the dose curve; as a rule, active = well fitted curve in the direction sought with a large enough effect in the repeat runs; inconclusive = weak or mixed curves; inactive = no such curve, though single readings can be large; an effect the other way counts as inactive or inconclusive.

How the values were obtained:
[1] = biological target: Progesterone receptor (Homo sapiens) (UniProt P06401); assay: qHTS assay to identify small molecule agonists of the progesterone receptor (PR) signaling pathway (AID 1346784; calls by dose curve; also: nearly all actives have a fitted effect of over 30% in size)
Sequence of Progesterone receptor (Homo sapiens) (P06401 whole entry, looked up): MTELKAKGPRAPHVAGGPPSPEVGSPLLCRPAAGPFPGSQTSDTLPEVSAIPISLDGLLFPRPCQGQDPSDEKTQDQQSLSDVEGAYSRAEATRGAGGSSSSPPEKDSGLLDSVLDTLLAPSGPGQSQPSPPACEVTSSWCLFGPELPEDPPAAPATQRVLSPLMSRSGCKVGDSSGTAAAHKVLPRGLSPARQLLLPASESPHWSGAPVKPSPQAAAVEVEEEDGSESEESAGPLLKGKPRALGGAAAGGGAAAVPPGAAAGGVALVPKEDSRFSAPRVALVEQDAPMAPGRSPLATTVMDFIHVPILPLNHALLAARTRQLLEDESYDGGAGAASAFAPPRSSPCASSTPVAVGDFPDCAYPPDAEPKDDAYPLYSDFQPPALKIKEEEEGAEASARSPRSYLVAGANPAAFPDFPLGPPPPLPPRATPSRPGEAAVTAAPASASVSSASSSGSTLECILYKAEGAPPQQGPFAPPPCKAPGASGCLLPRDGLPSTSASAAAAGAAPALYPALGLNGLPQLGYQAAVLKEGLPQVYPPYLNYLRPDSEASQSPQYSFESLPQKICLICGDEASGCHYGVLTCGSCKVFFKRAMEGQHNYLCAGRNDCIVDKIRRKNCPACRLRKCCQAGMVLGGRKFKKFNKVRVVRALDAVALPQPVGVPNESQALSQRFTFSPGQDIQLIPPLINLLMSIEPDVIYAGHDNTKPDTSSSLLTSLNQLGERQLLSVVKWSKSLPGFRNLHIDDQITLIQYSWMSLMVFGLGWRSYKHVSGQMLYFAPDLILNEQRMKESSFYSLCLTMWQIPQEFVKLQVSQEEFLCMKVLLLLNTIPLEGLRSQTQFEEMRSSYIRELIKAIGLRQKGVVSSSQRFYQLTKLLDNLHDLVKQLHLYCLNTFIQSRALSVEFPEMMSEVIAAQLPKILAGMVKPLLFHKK
How it was run: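 HEK 293T PR-UAS-bla reporter cells, 2% charcoal-stripped FBS; 6 hr settle at 37C/5% CO2, compound (DMSO) 16 hr, LiveBLAzer B/G FRET substrate 2 hr RT, fluorescence intensity read.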

[2] = biological target: Progesterone receptor (Homo sapiens) (UniProt P06401); assay: qHTS assay to identify small molecule antagonists of the progesterone receptor (PR) signaling pathway (AID 1346795; active = well fitted inhibition curve with a large enough effect in the signal ratio in the repeat runs, not every such curve was filed as active; the % refers to the signal ratio)
How it was run: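 Beta-lactamase reporter, HEK293T PR-UAS-bla line; 2% charcoal-stripped FBS; 6 hr pre-incubation, 37C/5% CO2. Compound + R5020 1 nM final, 16 hr. LiveBLAzer B/G FRET substrate, 2 hr RT; fluorescence intensity read.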

[3] = qHTS assay to identify small molecule antagonists of the progesterone receptor (PR) signaling pathway - cell viability counter screen (AID 1346798); also: series mostly up to about 92 µM; nearly all actives have a fitted effect of over 50% in size
How it was run: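 Luminescence readout (CellTiter-Glo, 30 min, RT) of viability in PR-UAS-bla HEK293T cells exposed to compound and R5020 agonist for 16 hr at 37C, 5% CO2; run in the same wells as the beta-lactamase reporter read.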

[4] = qHTS assay to identify small molecule agonists of the progesterone receptor (PR) signaling pathway - cell viability counter screen (AID 1346799; calls by dose curve; also: nearly all actives have a fitted effect of over 45% in size)
How it was run: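 HEK293T PR-UAS-bla, 3,000 cells/well, 2% charcoal-stripped FBS; 6 h settle, compound 16 h at 37C/5% CO2; LiveBLAzer 2 h RT, then CellTiter-Glo 30 min RT, luminescence read.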

[5] = qHTS assay to identify small molecule agonists of the TGF-beta/Smad signaling pathway - cell viability counter screen (AID 1346829); also: top concentration of the series differs between compounds; nearly all actives have a fitted effect of over 45% in size
How it was run: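 After overnight seating at 37 C and 5% CO2, reporter cells got compounds for 5 hr and FRET substrate for 2 hr; cell viability then came from CellTiter-Glo luminescence.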

[6] = qHTS assay to identify small molecule agonists of the TGF-beta/Smad signaling pathway (AID 1346859; active = well fitted activation curve with a large enough effect in the signal ratio in the repeat runs, not every such curve was filed as active; the % refers to the signal ratio; also: series mostly up to about 77 µM)
How it was run: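 Read-out: fluorescence at 460 and 530 nm (405 nm excitation) after a 2 hr room-temperature incubation with beta-lactamase FRET substrate. SBE-bla HEK 293T cells had been treated with test compounds for 5 hr at 37 C.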

[7] = biological target: Thyrotropin-releasing hormone receptor (Homo sapiens) (UniProt P34981); assay: qHTS assay to identify small molecule antagonists of the thyrotropin-releasing hormone receptor (TRHR) signaling pathway (AID 1346877; active = well fitted inhibition curve with a large enough effect in the repeat runs, not every such curve was filed as active; also: series mostly up to about 51 µM)
Sequence of Thyrotropin-releasing hormone receptor (Homo sapiens) (P34981 whole entry, looked up): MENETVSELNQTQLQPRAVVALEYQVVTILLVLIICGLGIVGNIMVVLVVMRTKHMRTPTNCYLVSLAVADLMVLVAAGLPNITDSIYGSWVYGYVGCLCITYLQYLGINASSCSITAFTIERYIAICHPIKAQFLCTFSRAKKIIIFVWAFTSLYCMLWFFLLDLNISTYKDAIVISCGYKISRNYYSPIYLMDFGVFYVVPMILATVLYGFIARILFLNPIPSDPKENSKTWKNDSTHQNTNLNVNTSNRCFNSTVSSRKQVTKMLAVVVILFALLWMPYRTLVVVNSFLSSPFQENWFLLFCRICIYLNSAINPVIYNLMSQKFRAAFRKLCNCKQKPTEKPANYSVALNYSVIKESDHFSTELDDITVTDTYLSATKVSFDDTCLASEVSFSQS
How it was run: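 In this cell-based calcium flux format, HEK293 cells expressing TRHR received test compound for 5 min before the agonist TRH (1 nM final). Dye loading lasted 2 h at 37 °C.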

[8] = biological target: Thyrotropin-releasing hormone receptor (Homo sapiens) (UniProt P34981); assay: qHTS assay to identify small molecule agonists of the thyrotropin-releasing hormone receptor (TRHR) signaling pathway (AID 1346891; calls by dose curve; also: series mostly up to about 58 µM)
How it was run: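 HEK293/TRHR cells, 1500 per well, 18 h 37 °C; Ca dye 2 h 37 °C; pin-tool compound addition (agonist mode); kinetic fluorescence 3 min, 1 s reads; 15 concentrations, triplicate.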

[9] = Human pregnane X receptor (PXR) small molecule agonists, qHTS cell viability counter screen (AID 1346977); also: nearly all actives have a fitted effect of over 50% in size
How it was run: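 Fluorescence read-out (CellTiter-Fluor) of viability in PXR-Luc HepG2 cells, multiplexed with the luciferase agonist read. Compounds in DMSO added after 5hr plating; 24hr total exposure at 37C, 5% CO2.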

[10] = Caspase-3/7 induction in HepG2 cells by small molecules, qHTS assay (AID 1346978); also: nearly all actives have a fitted effect of over 15% in size
How it was run: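 Wild-type HepG2 cells (2,000/well) were settled 5 h at 37 C, 5% CO2, then exposed to compounds in DMSO for 17 h. Caspase-3/7 activity was read by luminescence 30 min after adding Caspase-Glo 3/7 reagent at room temperature.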

[11] = Caspase-3/7 induction in CHO-K1 cells by small molecules, qHTS cell viability counter screen (AID 1346979); also: nearly all actives have a fitted effect of over 35% in size
How it was run: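 CHO-K1 wt, 1,500 cells/well; 5hr pre-incubation 37C/5% CO2; compound pin transfer (DMSO); 16hr exposure; CellTiter-Fluor added, 1hr, fluorescence read.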

[12] = Caspase-3/7 induction in CHO-K1 cells by small molecules, qHTS assay (AID 1346980); also: nearly all actives have a fitted effect of over 15% in size
How it was run: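 Wild-type cells were seeded at 1,500 per well and settled 5 hr at 37 C, 5% CO2, then exposed to DMSO-dissolved compounds for 17 hr. Caspase-Glo 3/7 reagent was added, and luminescence was read after 30min at room temperature.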

[13] = Caspase-3/7 induction in HepG2 cells by small molecules, qHTS cell viability counter screen (AID 1346981); also: series mostly up to about 92 µM; nearly all actives have a fitted effect of over 30% in size
How it was run: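 Counter screen for cytotoxicity: HepG2 exposed 16 hr to compounds, then CellTiter-Fluor viability signal (fluorescence, 1 hr reagent incubation).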

[14] = biological target: Nuclear receptor subfamily 1 group I member 2 (Homo sapiens) (UniProt O75469); assay: Human pregnane X receptor (PXR) small molecule agonists, qHTS assay (AID 1346982); also: nearly all actives have a fitted effect of over 35% in size; also: potency is read from the fitted curve at half-maximal effect
Sequence of Nuclear receptor subfamily 1 group I member 2 (Homo sapiens) (O75469 whole entry, looked up): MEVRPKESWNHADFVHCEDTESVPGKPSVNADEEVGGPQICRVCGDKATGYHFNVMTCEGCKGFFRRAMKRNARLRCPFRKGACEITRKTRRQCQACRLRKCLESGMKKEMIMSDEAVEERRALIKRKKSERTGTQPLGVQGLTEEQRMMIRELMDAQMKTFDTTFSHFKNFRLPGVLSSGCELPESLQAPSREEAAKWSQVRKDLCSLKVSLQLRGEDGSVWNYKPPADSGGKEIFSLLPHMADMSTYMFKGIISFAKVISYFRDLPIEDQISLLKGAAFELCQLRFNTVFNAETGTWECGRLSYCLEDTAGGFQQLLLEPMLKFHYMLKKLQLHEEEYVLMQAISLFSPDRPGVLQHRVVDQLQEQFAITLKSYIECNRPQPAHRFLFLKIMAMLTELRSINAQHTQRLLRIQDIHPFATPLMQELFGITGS
How it was run: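 Luminescence (ONE-Glo, 30 min RT) after 24 hr compound exposure of PXR-Luc HepG2 cells; cells rested 5 hr post-plating in 5% charcoal-stripped FBS medium.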

[15] = biological target: Acetylcholinesterase (Homo sapiens) (UniProt P22303); assay: Acetylcholinesterase (AChE) small molecule antagonists: colormetric cell-based qHTS assay (AID 1347395; calls by dose curve; also: nearly all actives have a fitted effect of over 30% in size; also: potency is read from the fitted curve at half-maximal effect)
Sequence of Acetylcholinesterase (Homo sapiens) (P22303 whole entry, looked up): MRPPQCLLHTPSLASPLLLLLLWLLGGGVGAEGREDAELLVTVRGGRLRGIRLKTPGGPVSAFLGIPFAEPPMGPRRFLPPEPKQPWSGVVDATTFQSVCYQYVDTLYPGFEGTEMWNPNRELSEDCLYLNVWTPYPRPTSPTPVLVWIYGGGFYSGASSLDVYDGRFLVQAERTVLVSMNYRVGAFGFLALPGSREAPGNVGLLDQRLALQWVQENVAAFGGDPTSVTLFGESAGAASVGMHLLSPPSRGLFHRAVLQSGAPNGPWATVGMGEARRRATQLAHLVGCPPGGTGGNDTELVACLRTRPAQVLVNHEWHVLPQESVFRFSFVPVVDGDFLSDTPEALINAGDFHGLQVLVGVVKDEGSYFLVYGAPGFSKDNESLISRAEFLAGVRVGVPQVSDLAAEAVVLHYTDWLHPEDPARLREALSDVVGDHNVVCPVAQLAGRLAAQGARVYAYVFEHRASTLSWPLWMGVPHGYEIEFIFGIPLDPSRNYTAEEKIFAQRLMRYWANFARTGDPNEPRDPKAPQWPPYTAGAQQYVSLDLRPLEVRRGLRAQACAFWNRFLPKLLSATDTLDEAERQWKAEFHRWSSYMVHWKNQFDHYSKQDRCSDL
How it was run: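 SH-SY5Y cells; cpd 30 min 37 C; + DTNB/acetylthiocholine, 90 min 37 C; colorimetric thiocholine read; qHTS.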

[16] = biological target: Acetylcholinesterase (Homo sapiens) (UniProt P22303); assay: Acetylcholinesterase (AChE) small molecule antagonists: enzyme-based qHTS assay (AID 1347397; calls by dose curve; also: nearly all actives have a fitted effect of over 55% in size); details: Potency: AChE enzyme activity inhibition
How it was run: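 Recombinant human AChE, dispensed at 50 mU/mL, was preincubated with Tox21 10K compounds or DMSO vehicle for 30 min at room temperature. DTNB plus acetylthiocholine was then added, and thiocholine was measured colorimetrically after a further 10 min.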

[17] = qHTS assay to identify small molecule antagonists of the TGF-beta/Smad signaling pathway - cell viability counter screen (AID 1346824); also: nearly all actives have a fitted effect of over 50% in size
How it was run: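 SBE-bla HEK 293T cells were plated overnight at 37 C, then given compounds in DMSO plus TGF-beta1 (added as 0.25 ng/mL solution) for 5 hr. After the bla read, CellTiter-Glo was added to the same wells and luminescence read after 30 min at room temperature.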

[18] = biological target: Nuclear receptor subfamily 1 group I member 2 (Rattus norvegicus) (UniProt Q9R1A7); assay: Rat pregnane X receptor (rPXR) activation by small molecules, qHTS assay (AID 1346983); details: rPXR luciferase reporter cells, One-Glo luminescence, 24 h; stronger effect = higher value; also: nearly all actives have a fitted effect of over 20% in size
Sequence of Nuclear receptor subfamily 1 group I member 2 (Rattus norvegicus) (Q9R1A7 whole entry, looked up): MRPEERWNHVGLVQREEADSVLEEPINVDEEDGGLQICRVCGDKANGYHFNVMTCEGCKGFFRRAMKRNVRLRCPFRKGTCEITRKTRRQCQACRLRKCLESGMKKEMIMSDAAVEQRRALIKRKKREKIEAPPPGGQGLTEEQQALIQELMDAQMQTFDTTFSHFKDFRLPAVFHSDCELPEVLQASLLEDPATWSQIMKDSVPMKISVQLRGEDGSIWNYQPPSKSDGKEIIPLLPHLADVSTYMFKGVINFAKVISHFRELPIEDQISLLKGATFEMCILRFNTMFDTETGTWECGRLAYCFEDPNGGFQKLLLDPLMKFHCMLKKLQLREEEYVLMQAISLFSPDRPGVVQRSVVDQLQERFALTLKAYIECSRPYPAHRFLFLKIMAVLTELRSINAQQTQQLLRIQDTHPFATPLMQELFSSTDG
How it was run: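 Cell-based rPXR luciferase reporter assay, 2,000 cells per well, rested 5hr at 37 C before compound addition in DMSO, then 24 hr at 37 C. One-Glo reagent was added and luminescence read after 30 min at room temperature.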

[19] = biological target: Nuclear receptor subfamily 1 group I member 2 (Homo sapiens) (UniProt O75469); assay: CYP3A4 induction through human pregnane X receptor (PXR) by small molecules, qHTS assay (AID 1346984); also: nearly all actives have a fitted effect of over 40% in size
How it was run: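 DPX-2 reporter cells; 24h cpd, 37C; Luciferin-IPA 3uM final x3h; One-Glo 30 min RT; lumi read.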

[20] = biological target: Nuclear receptor subfamily 1 group I member 2 (Homo sapiens) (UniProt O75469); assay: Human pregnane X receptor (PXR) activation by small molecules, qHTS assay (AID 1346985); also: nearly all actives have a fitted effect of over 40% in size
How it was run: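 DPX-2 cells (HepG2 co-transfected with a PXR response element and a CYP3A4-promoter luciferase construct) were seeded at 2,000 per well, rested 5 hr at 37C, then exposed to DMSO-dissolved compounds for 24 hr. Activation was read as luciferase luminescence.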

| SMILES | Potency [1] | Potency [2] | Potency [3] | Potency [4] | Potency [5] | Potency [6] | Potency [7] | outcome [8] | Potency [9] | Potency [10] | Potency [11] | Potency [12] | Potency [13] | Potency [14] | Potency [15] | Potency [16] | Potency [17] | max activation [18] | Potency [19] | outcome [20] |
| --- | --- | --- | --- | --- | --- | --- | --- | --- | --- | --- | --- | --- | --- | --- | --- | --- | --- | --- | --- | --- |
| CC(O)CN(CC(C)O)CC(C)O (stereo not drawn) | inactive | inactive | inactive | inactive | inactive | inactive | inactive | inactive | inactive | inactive | inactive | inactive | inactive | inactive | inactive | inactive | – | – | – | – |
| O=C(O)c1nn(Cc2ccc(Cl)cc2Cl)c2ccccc12 | inactive | inactive | inactive | inactive | inactive | – | inactive | inactive | inactive | inactive | inactive | inactive | inactive | 60.7 µM (active) and inactive | inactive | inactive | inactive | – | – | – |
| O=C1CCCO1 | inactive | inactive | inactive | inactive | inactive | inactive | inactive | inactive | inactive | inactive | inactive | inactive | inactive | inactive | inactive | inactive | – | – | – | – |
| CN(C)P(=O)(N(C)C)N(C)C | inactive | inactive | inactive | inactive | inactive | inactive | inactive | inactive | inactive | inactive | – | inactive | inactive | inactive | inactive | inactive | – | – | – | – |
| Cn1c(-c2ccccc2)cc(-c2ccccc2)[n+]1C | inactive | inactive | inactive | inactive | inactive | inactive | inactive | inactive | inactive | inactive | inactive | inactive | inactive | inactive | – | inactive | – | – | – | – |
| ClC(Cl)(Cl)Br | inactive | inactive | inactive | inactive | inactive | inactive | inactive | inactive | inactive | inactive | inactive | inactive | inactive | inactive | inactive | inactive | – | – | – | – |
| CC1(C)Cc2cccc(O)c2O1 | inactive | inactive | inactive | inactive | inactive | inactive | inactive | inactive | inactive | inactive | – | inactive | inactive | inactive | inactive | inactive | – | – | – | – |
| COc1ccc(CO)cc1 | inactive | inactive | inactive | inactive | inactive | inactive | inactive | inactive | inactive | inactive | inactive | inactive | inactive | – | – | – | – | – | – | – |
| COP(=S)(OC)Oc1ccc(S(=O)(=O)N(C)C)cc1 | inactive | inactive | inactive | inactive | inactive | inactive | – | – | inactive | inactive | inactive | inactive | inactive | 34.4 µM (active) and inactive | 39.9 µM (active) | inactive | inactive | -2.31% (inactive) | inactive | inactive |
| CN(C)c1nc(=O)n(C2CCCCC2)c(=O)n1C | inactive | inactive | inactive | inactive | inactive | inactive | inactive | inactive | inactive | inactive | inactive | inactive | inactive | 65 µM (active) and inactive | inactive | inactive | – | – | – | – |
| Nc1ncn[nH]1 | inactive | inactive | inactive | inactive | inactive | inactive | – | – | inactive | inactive | inactive | inactive | inactive | inactive | inactive | inactive | inactive | – | – | – |
| CC(C)CON=O | inactive | inactive | inactive | inactive | inactive | inactive | – | – | inactive | inactive | – | inactive | inactive | inactive | inactive | inactive | inactive | – | – | – |
| Cc1cc(Cl)ccc1N=CN(C)C | inactive | inactive | inactive | inactive | inactive | inactive | inactive | inactive | inactive | inactive | inactive | inactive | inactive | – | – | – | – | – | – | – |
